Source: PubChem BioAssay
KB-3-1 tox = kills parental KB-3-1 adenocarcinoma cells. KB-3-1 viability, CellTiter-Glo ATP luminescence, 72 h. Potency, µM (top dose mostly 46.1 µM), hits mostly cytotoxic. actives 1.4% (n = 400,000); further: potency means the concentration at half of the fitted maximal effect; on the % scale 0 is the no-effect control and ±100 the full control effect; nearly all actives have a fitted effect of over 60% in size
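72 h, 37 °C compound treatment of KB-3-1 parental cells; CellTiter-Glo added, 10 min, luminescence read. Data corrected against DMSO-only plates and normalized before curve fitting.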
Giardia killer = kills Giardia lamblia; Giardia lamblia trophozoite viability; activity change, % at 7.66 µM, hits read low; actives 0.15% (n = 340,000); AID 540267; in the data active means activity change below about -80%; inconclusive means between about -30% and that limit;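 further: parasites exposed to compound for two days anaerobically before the ATP read; on the % scale 0 is the no-effect control and ±100 the full control effect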
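ATP-content bioluminescence gauges trophozoite survival. Cells (100/well) receive compound and incubate anaerobically for 48 hrs at 37 deg C; detection reagent follows for 15-30 min at room temperature.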
SW480 rereplic = inducers of DNA re-replication in SW480 colon cancer cells; Potency, µM (highest dose often 46.1 µM), for inactives: at the highest dose re-replication activation, actives largely listed as activators; SW480 DNA re-replication, Hoechst DNA content imaging, 48 h; AID 624297; actives 1.8% (n = 340,000); further: potency means the concentration at half of the fitted maximal effect; % of control where 0% means no effect; nearly all actives have a fitted effect of over 55% in size
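Per well, 250 cells were exposed to pinned compound for 48 hr. Nuclear DNA was visualised with Hoechst (40 min, 37 C) and total object intensity recorded by fluorescence scanning.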
KB-V1 cytotox = KB-V1 MDR subline cytotoxicity. KB-V1 MDR cells viability, CellTiter-Glo, 72 h. Potency, µM (highest dose often 46.1 µM), hits mostly cytotoxic. actives 3.4% (n = 400,000). AID 1347076; further: potency means the concentration at half of the fitted maximal effect; on the % scale 0 is the no-effect control and ±100 the full control effect; nearly all actives have a fitted effect of over 60% in size
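Compound-treated KB-V1 multidrug-resistant cells, 72 h, 37 degrees C; viability by CellTiter-Glo. Fitted qHTS curves give the values.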
MCF10A rereplic = DNA re-replication induction in MCF 10a cells; MCF 10A DNA re-replication, Hoechst nuclear intensity, 48 h; Potency, µM (titrated, usually from 46.1 µM), without a hit: top-dose activity, positive = re-replication, hits mostly activators; actives 2.9% (n = 350,000); further: potency means the concentration at half of the fitted maximal effect; % of control where 0% means no effect; nearly all actives have a fitted effect of over 50% in size
S-ASM inh = human S-ASM enzyme inhibition; P17405; placental ASM, HMU-PC fluorogenic substrate, 60 min; Potency, µM (top dose mostly 57.5 µM), inactives show at the top dose activity change, negative = inhibition, most hits filed as inhibitors; actives 0.006% (n = 340,000); further: potency means the concentration at half of the fitted maximal effect
Target sequence (P17405 47-631 limits assumed): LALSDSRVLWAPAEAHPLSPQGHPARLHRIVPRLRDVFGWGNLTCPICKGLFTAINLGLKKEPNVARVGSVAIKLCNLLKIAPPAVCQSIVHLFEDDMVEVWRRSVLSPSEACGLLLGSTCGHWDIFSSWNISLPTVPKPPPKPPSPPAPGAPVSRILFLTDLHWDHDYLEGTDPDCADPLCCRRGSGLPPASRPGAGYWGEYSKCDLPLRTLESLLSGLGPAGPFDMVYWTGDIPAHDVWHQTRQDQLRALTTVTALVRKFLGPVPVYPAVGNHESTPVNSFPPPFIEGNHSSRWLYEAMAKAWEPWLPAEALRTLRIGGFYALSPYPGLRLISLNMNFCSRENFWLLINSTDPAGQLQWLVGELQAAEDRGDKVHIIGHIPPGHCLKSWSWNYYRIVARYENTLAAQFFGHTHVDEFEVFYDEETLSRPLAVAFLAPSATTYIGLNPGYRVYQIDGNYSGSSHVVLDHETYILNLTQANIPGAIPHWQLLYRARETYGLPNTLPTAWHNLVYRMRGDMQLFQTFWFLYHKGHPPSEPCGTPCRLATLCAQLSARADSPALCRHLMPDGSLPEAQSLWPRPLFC
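Fluorescence read-out (Ex 386 nm, Em 447 nm) after stopping the reaction at pH 10. Enzyme: ASM from human placenta; substrate HMU-PC0, 9 uM final; 60 min, 37 °C. Compound preincubation 10 min, ambient temperature.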
* hit, by the source's call; i = inactive; ? = inconclusive; nt = not tested or not shown; [ ] = another dose, or the depositor's remark. This is a sample that favours compounds with a hit; in the whole collection about 6.9% have one here. Unless noted, the call rests on the fitted dose curve; in most records, active means well fitted curve in the direction sought with a large enough effect; inconclusive means small, poorly fitted or top-dose-only effect, or another doubt; inactive means no such curve, though single readings can be large; an effect the other way counts as inactive or inconclusive.

SMILES | KB-3-1 tox | Giardia killer | SW480 rereplic | KB-V1 cytotox | MCF10A rereplic | S-ASM inh
CCN(CC)CCOC(=O)c1ccc(NC(=O)Cn2ncc3c([nH]c4ccc(C)cc43)c2=O)cc1 | ? | nt | nt | i | nt | nt
CCS(=O)(=O)N1Cc2cc(C(=O)NCC3CC3)nc(-c3cccc(-c4cccnc4)c3)c2[C@@H]1CCO | ? | nt | nt | i | nt | nt
COc1ccc2c(c1)c(=O)c(C(=O)c1ccc(F)cc1)cn2CC(=O)Nc1ccc2c(c1)OCCO2 | i | nt | nt | i | nt | nt
Cc1cc(C(=O)CSc2nc3ccccc3o2)c(C)n1C1CC1 | i | 2 | 9% | ? | 23µM* | -5%
Cc1ccc(NC(=O)COc2ccccc2)cc1Cl | i | 14 | 0% | i | ? | 0%
CCn1c2ccccc2c2cc(/C=N/NC(=O)c3ccc(O)cc3)ccc21 | ? | 12 | ? | 21µM* | ? | 25%
C=Cc1ccc(CSc2nnc(C)n3c2cc2occc23)cc1 | i | nt | nt | i | nt | nt
COc1ccc(CN(C)C(=O)COC(=O)c2ccc(-c3ccccc3)cc2)c(OC)c1OC | i | -13 | -6% | i | 6% | -1%
COc1ccccc1N1CCN(S(=O)(=O)CCNC(=O)CC2CCCC2)CC1 | i | nt | nt | ? | nt | nt
O=C(NCc1cccnc1)c1ccc(COc2ccc3c(c2)CCC3)o1 | i | 3 | 9% | 18µM* | ? | 5%
Cc1cc(C)cc(Nc2nc3ccccc3n3cnnc23)c1 | i | nt | nt | i | nt | nt
Cc1ccc(NC(=O)Cc2nn(C)c(=O)c3ccccc23)cc1F | 7.3µM* | 8 | 7% | 2.1µM* | 9% | 0%
CC(=O)c1ccc(-c2ccc(C3C4C=CCCC4(C)C(=O)N3Cc3ccccc3)c(F)c2)cc1 (centres undefined) | nt | 36 | nt | nt | nt | nt
Cc1ccccc1C(=O)NCCN1CCOCC1 | i | 12 | -18% | ? | 0.58µM* | 3%
O=C(OCC1CCCO1)c1ccc2c(c1)N(Cc1ccccc1Cl)C(=O)c1ccccc1S2(=O)=O (centres undefined) | i | nt | nt | i | nt | nt
COc1ccc(Cl)cc1NC(=O)C1CCCN(c2cc(C)nc3ncnn23)C1 (centres undefined) | i | 8 | -6% | i | 0% | 0%
Cc1[nH]n2c(=O)cc(-c3ccc(Cl)cc3)nc2c1-c1ccccc1 | ? | nt | nt | i | nt | nt
COc1ccc(NC(=O)CN(C)S(=O)(=O)c2ccc(Cl)cc2)cn1 | i | -4 | -1% | i | -1% | -1%
Cc1ccc2nc(Cl)c(/C=N/NC(=O)[C@H]3C[C@@H]3c3ccccc3)cc2c1 | i | 1 | ? | i | 8.2µM* | 11%
Cc1nonc1C(=O)N/N=C/c1ccc([N+](=O)[O-])o1 | ? | -16 | -226%[1.84 µM] | i | -2% | -3%
COc1ccc(C(=O)/C=C/C(=O)N(CC(=O)NC2CCCCC2)Cc2ccccc2OC)c(O)c1 | ? | -2 | 3.3µM* | 15µM* | ? | -2%
Cc1cc(C)c[n+](C(C)C(=O)c2ccc(-c3ccccc3)cc2)c1 (centres undefined) | 5.8µM* | -3 | 4% | i | 4% | -1%
CCCCCCc1cc2cc(-c3nnc(-c4cc(OC)c(OC)c(OC)c4)o3)c(=O)oc2cc1O | ? | -4 | 8.2µM* | ? | 0.52µM* | 178%
CCC(C)Sc1ccc(-c2nc3ccc(C)cn3c2NCc2ccccc2)cc1 (centres undefined) | ? | 3 | 23% | ? | ? | 463%
Cc1cc(C)c(NS(=O)(=O)c2ccc(-c3cnc(C4CC4)o3)cc2)c(C)c1 | 0.46µM* | nt | nt | 2.1µM* | nt | nt
SMILES | KB-3-1 tox | Giardia killer | SW480 rereplic | KB-V1 cytotox | MCF10A rereplic | S-ASM inh
O=C1CCSc2ccc(S(=O)(=O)Nc3cccc(C(F)(F)F)c3)cc2N1 | ? | nt | nt | i | nt | nt
O=C(NCc1ccccc1F)c1cccc(S(=O)(=O)N2CCCCC2)c1 | i | 7 | 15% | 4.1µM* | 2% | -1%
CC(=O)OCCCNc1cc(Sc2ccc(Cl)cc2)c2nonc2c1[N+](=O)[O-] | i | 18 | nt | i | 4.6µM* | -14%
Cc1cc(C)c2c(c1)/C(=N/NS(=O)(=O)c1ccccc1)CCC2 | i | -3 | 0% | i | ? | -16%
Cc1ccc(Cl)cc1NC(=O)C1CCCN1S(=O)(=O)c1ccc(-c2ccc(=O)[nH]n2)s1 (centres undefined) | ? | -23 | 4µM* | i | ? | -20%
O=C(NC(=O)c1cccc(F)c1)OC[C@@H]1CCCN2CCCC[C@H]12 | ? | -19 | -12% | ? | 1% | 4%
COCCOC(=O)c1c(C)oc2ccc(NS(=O)(=O)c3cccs3)cc12 | i | 10 | 7% | i | 5% | 0%
COc1ccccc1CNC(=O)C1CCN(S(=O)(=O)c2ccc3c(c2)OCCCO3)CC1 | i | 5 | 21% | 18µM* | 0% | 4%
CCOC(=O)c1[nH]c2c(c1C)C(=O)CC(c1ccc(F)cc1)C2 (centres undefined) | ? | 7 | ? | ? | ? | 0%
COc1cccc(-c2csc3ncnc(Sc4nnnn4C)c23)c1 | ? | 9 | 0.33µM* | ? | ? | -7%
CCOc1ccc(CNC(=O)c2ccc(CSc3nc4ccncc4n3Cc3ccc(F)cc3)cc2)cc1 | i | nt | nt | i | nt | nt
CCN(CC)c1ccc(NC(=O)COc2ccccc2C#N)cc1S(=O)(=O)Nc1ccc(OC)cc1 | i | -12 | ? | 3.7µM* | ? | -2%
O=C(COc1ccccc1)NC1CC(=O)N(c2ccc3c(c2)OCCO3)C1 (centres undefined) | ? | nt | nt | i | nt | nt
O=C1C(Cl)=C(NCCCO)C(=O)c2ccccc21 | 23µM* | ? | ? | i | ? | -4%
CC(=O)c1ccc(NC(=O)CCc2c(C)nc3cc(-c4ccc(Cl)cc4)nn3c2C)cc1 | i | nt | nt | i | nt | nt
CCSc1nnc(NC(=O)c2nc(S(=O)(=O)Cc3ccc(F)cc3)ncc2Cl)s1 | ? | 2 | ? | i | 27% | 8%
COC(=O)CSc1nnc(-c2ccccn2)n1Cc1ccco1 | i | 5 | -3% | i | 0% | 1%
CC(C)OC(=O)c1cccc(NC(=O)c2ccccc2)c1 | i | -15 | 6% | 12µM* | ? | -3%
Cc1ccccc1-c1nnc(SC(C)C(=O)NC2CCCC2)o1 (centres undefined) | i | -29 | -3% | 21µM* | 1% | 0%
COc1cc(C)c(S(=O)(=O)N2CCOCC2)cc1C | i | -6 | 8.2µM* | i | 3.3µM* | 2%
